The list is not random: actives were taken first. Their share in the collection is about 2.8%.
PI4K2A inh – blocks human PI4K2A kinase activity; 420,000 tested, 0.13% active; purified PI4K2A, ADP-Glo luminescence, 1 h; active compounds read low; activity change, negative = inhibition, % at 76.9 µM; AID 1346378; in the data active = activity change below about -50%; inconclusive = mostly about -30% to -49%
Target sequence (Q9BTU6 whole entry, looked up): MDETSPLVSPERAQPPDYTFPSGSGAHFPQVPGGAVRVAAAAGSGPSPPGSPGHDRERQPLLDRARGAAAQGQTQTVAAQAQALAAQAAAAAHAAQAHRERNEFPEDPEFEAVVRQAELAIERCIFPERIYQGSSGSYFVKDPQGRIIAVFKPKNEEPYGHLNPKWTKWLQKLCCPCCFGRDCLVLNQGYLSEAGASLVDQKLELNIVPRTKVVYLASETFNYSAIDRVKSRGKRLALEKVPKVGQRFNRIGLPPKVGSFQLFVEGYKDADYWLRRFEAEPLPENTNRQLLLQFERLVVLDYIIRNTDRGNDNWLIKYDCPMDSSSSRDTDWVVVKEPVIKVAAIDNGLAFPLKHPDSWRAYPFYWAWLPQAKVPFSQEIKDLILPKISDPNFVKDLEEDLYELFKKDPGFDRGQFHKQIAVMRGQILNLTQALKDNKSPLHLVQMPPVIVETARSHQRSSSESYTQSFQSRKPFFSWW
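Compounds are screened against recombinant PI4K2A using PI as substrate and ATP, the latter dispensed at 300 microM. Reactions run one hour at ambient temperature before ADP-Glo detection; full inhibition defined by wells lacking enzyme.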
PI5P4Ka inh – inhibitors of human PI5P4K alpha; max response, %; 330,000 tested, 1.2% active; P48426; PI5P4Kalpha enzyme, ADP-Glo luminescence, 60 min; active compounds read low; active = max response of -50% or lower; inconclusive = between -30% and -50%; inactive = -30% or higher; note: value at the top dose of about 77 µM
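qHTS, 1536-well: enzyme/substrate mix, compound by pin tool, 5 microM ATP final; RT 60 min; ADP-Glo reagents 1 (45 min) then 2 (30 min); luminescence.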
POLB inh – blocks human DNA polymerase beta activity | P06746 | Pol beta primer extension/strand displacement, fluorescence kinetic | Potency, µM (top dose mostly 114 µM), actives largely listed as inhibitors | 340,000 tested, 1.3% active
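Homogeneous kinetic assay of primer extension and strand displacement by 10 nM Pol beta, preincubated 15 min at room temperature with compound before 50 nM substrate (final) was added. Read at 0 and 10 min; four-parameter Hill fit.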
POLI inh – DNA polymerase iota (human) inhibition. Q9UNA4. Pol iota fluorescent replication assay, 10 min. Potency, µM (series often up to 115 µM), actives largely listed as inhibitors. 390,000 tested, 1% active. AID 588590
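Pol iota at 10 nM preincubated 15 min with compounds at room temperature; reaction started with fluorescent substrate, 50 nM final. Fluorescence read kinetically at 0 and 10 min; buffer-only wells as negative control.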
Pol kappa inh – DNA polymerase kappa (human) inhibition | Potency, µM (top dose mostly 107 µM), usual class: inhibitors | purified Pol kappa, fluorescent DNA synthesis assay, 10 min | 400,000 tested, 0.53% active | Q9UBT6 | AID 588579
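10 nM Pol kappa preincubated 15 min at room temperature with compounds, then reaction started with substrate at 50 nM final. Fluorescence read kinetically at 0 and 10 min; buffer-only wells served as negative control.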
Pol eta inh – inhibitors of human DNA polymerase eta; 390,000 tested, 1.2% active; Potency, µM (top dose mostly 114 µM), hits mostly inhibitors; recombinant Pol eta, fluorescent DNA replication assay
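Fluorescent replication assay: 50 nM final substrate added after a 15 min room-temperature compound preincubation with 10 nM enzyme. Signal taken at 0 min and again at 10 min.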
Hits are given with their value; i = inactive; ? = inconclusive; nt = not tested or not shown; [ ] = another dose, or the depositor's remark. Unless noted, calls come from the whole dose curve; as a rule, active = well fitted inhibition curve with a large enough effect; inconclusive = small, poorly fitted or top-dose-only effect, or another doubt; inactive = no such curve, though single readings can be large or run the other way.

SMILES | PI4K2A inh | PI5P4Ka inh | POLB inh | POLI inh | Pol kappa inh | Pol eta inh
COc1cc2nc3occc3c(OC)c2cc1OC | i | i | i | i | i | i
CCc1ccc2oc(-c3cc(NC(=O)COc4ccc(C)cc4)ccc3O)nc2c1 | nt | nt | nt | i | i | nt
COC(=O)[C@]12C[C@H](CC(=O)NCc3cccs3)C(=O)N(CCc3ccc(OC)c(OC)c3)C1=C[C@H](C1CCCC1)O[C@@H]2C | i | nt | nt | nt | nt | nt
O=C1NC(=S)N(C(=O)c2ccc(F)cc2)/C1=C/c1cccnc1 | i | i | ? | ? | i | i
Cc1nc(SCC(=O)c2ccc(F)cc2)n[nH]1 | i | -74 | i | i | i | i
CC1(C)OC(=O)C2(Cc3cc([N+](=O)[O-])ccc3N3CCCCCC32)C(=O)O1 (stereo not drawn) | nt | nt | nt | i | i | nt
Cc1cc(N=Nc2ccccc2C(=O)O)c(C)c(C)c1O | i | -51 | i | i | i | i
O=C(Nc1ccccc1Sc1ccccc1)c1cnn2c1NC(=C1CC1)C=C2C(F)(F)F | nt | nt | nt | i | i | nt
CCc1ccc(-c2csc3ncn(CC)c(=O)c23)cc1 | i | i | i | i | i | i
C#CCOCCOCCOCCNc1nc(N2CCN(C(=O)CCCCCCCCCCNC(=O)Cn3cc(CCCCCN)nn3)CC2)nc(N2CCN(C(=O)CCCCCCCCCCNC(=O)[C@H]([C@@H](C)CC)n3cc(CCCCN=C(N)N)nn3)CC2)n1 | i | -71.7 | nt | ? | i | 79.4µM
O=Cc1cc2c3c(c1)CCCN3CCC2 | nt | nt | nt | i | i | nt
O=C(Cc1cccs1)Nc1nnc(-c2ccncc2)s1 | i | nt | ? | 63.1µM | i | i
COc1ccc2oc(-c3ccco3)cc(=O)c2c1 | i | i | 50µM | i | i | i
COc1cccc(/C=N/Nc2ccc(C(=O)O)cc2)c1O | -73 | i | i | i | i | i
Cc1ccc(C2=NOC(=O)/C2=C\c2ccc(C)o2)cc1 | i | i | i | ? | i | 79.4µM
Nc1nc2c(s1)COc1ccccc1-2 | i | i | i | i | i | i
CC1=NN(c2ccc(Br)cc2)C(=O)/C1=C/c1ccc(-c2ccccc2C(=O)O)o1 | -50 | i | i | ? | i | 79µM
CCOC(=O)c1c(C)sc(-c2c(-c3cc(C)ccc3C)[nH]c3c2c(=O)n(C)c(=O)n3C)c1O | i | nt | 5.6µM | ? | i | ?
CCOC(=O)c1c(C)sc(-c2c(-c3cccc(Cl)c3)[nH]c3c2c(=O)n(C)c(=O)n3C)c1O | i | nt | i | 79.4µM | i | nt
CCOCCCNC(=O)/C(C#N)=C/c1cc(OC)c(O)c([N+](=O)[O-])c1 | i | -64 | i | i | i | i
C/C(=N\NC(=O)Cc1c[nH]c2ccccc12)c1ccc2ccccc2c1 | i | -53 | i | i | i | i
CC1CCC(C(C)C)C(OC(=O)C[n+]2cccc(C(N)=O)c2)C1 (stereo not drawn) | i | -75 | i | i | i | i
O=C(CCN1C(=O)/C(=C/c2ccc(Cl)cc2)SC1=S)Nc1ccc(C(=O)O)cc1 | i | i | i | i | i | i
CCC(=O)OC1(C)C(=O)C=C2C=C(c3ccc(C#N)cc3)OC=C2C1=O (stereo not drawn) | i | -68 | nt | 20µM | ? | 45µM
CCN1CCN(Cc2ccc(NC(=O)c3cc(NC(=O)c4cc(-c5ccc(OC)cc5)n[nH]4)cc(OC)c3)cc2C(F)(F)F)CC1 | i | -66.7 | i | i | i | i
SMILES | PI4K2A inh | PI5P4Ka inh | POLB inh | POLI inh | Pol kappa inh | Pol eta inh
CCCN(C(=O)Cc1c(C(=O)O)[nH]c2ccc(Cl)cc12)c1ccc(OCC)cc1 | i | nt | 50µM | i | i | i
CN1C(=O)CC2(C=CC(=O)C=C2OC(=O)c2ccccc2)c2ccccc21 (stereo not drawn) | nt | nt | nt | i | i | nt
O=C(c1cccc([N+](=O)[O-])c1)N1CCN(c2ccc(Nc3ccccc3)nn2)CC1 | i | nt | i | i | i | i
O=S1(=O)CCO[C@H]2CCCC[C@@H]2N1Cc1cccc(F)c1 | nt | nt | nt | i | i | nt
Cn1c2ccccc2c(=O)c2cc(C#CC3=CCCCC3)ccc21 | i | i | nt | 4µM | ? | 45µM
Cc1snc(SCC(=O)c2ccc([N+](=O)[O-])cc2)c1C#N | i | -57.3 | i | i | i | i
O=C1NC(=O)C([N+](=O)[O-])=C(O)C1=O | i | -65.0 | nt | nt | nt | i
Cc1cc(C)c2nccc(/C=C/c3ccc(N(C)C)cc3)c2c1 | nt | nt | nt | i | i | nt
COc1ccc(S(=O)(=O)N(CC(=O)N2CCOCC2)Cc2ccccc2)cc1 | i | nt | i | i | i | i
CC(/C=N/Nc1ccc2nncn2n1)=C\c1ccccc1 | i | i | ? | i | i | 79µM
COc1cccc(C(=O)c2cn(CC(=O)NCc3ccco3)c3nc(C)ccc3c2=O)c1 | i | i | ? | 22.4µM | 89.1µM | 39.8µM
CCOc1ccc(CCNC(=O)CCc2c(C)nc3c(c(C)nn3-c3ccccc3)c2C)cc1OCC | i | nt | i | i | i | i
C[n+]1c(/C=C/c2ccc(F)cc2)ccc2ccccc21 | nt | nt | nt | i | i | nt
COc1ccc(OC)c(-c2noc(N3CCN(c4ccc(Cl)cc4)CC3)n2)c1 | i | nt | i | i | i | i
COc1cccc(OCc2cc(=O)n3c(-c4ccccc4)csc3n2)c1 | i | nt | 20µM | i | i | i
COc1cc2nc(NC3CCN(C)CC3)nc(NC3CCN(C)CC3)c2cc1OC | nt | nt | nt | i | i | nt
Cc1cc(-c2sccc2Br)nc(-n2cccc2)n1 | i | i | i | ? | 79.4µM | i
CCOCCCNC(=O)c1c(NC(=O)c2nc(SCC)ncc2Cl)sc2c1CCCC2 | nt | nt | nt | i | i | nt
CCN(Cc1ccccc1)c1cc2c(c3c1ccn3C)C1CCC2C1 (stereo not drawn) | i | i | nt | nt | nt | nt
CCC1CC=CC2C1C(=O)N(Cc1ccccc1)C2c1ccc2ccccc2c1 (stereo not drawn) | nt | nt | nt | i | i | nt
CCCCc1c(C(=O)O)cc(OC)cc1C(=O)O | i | nt | i | i | i | i
Cc1ccc(S(=O)(=O)N2CCN(c3nc(-c4cccs4)nc4nc[nH]c34)CC2)cc1 | nt | nt | nt | i | i | nt
O=C1CCC[C@@H]2CC(N(Cc3cc4ccccc4s3)c3ccccc3)C[C@@H]3CCN1[C@H]23 (stereo partly drawn) | nt | nt | nt | i | i | nt
C=CCn1c(=O)[nH]c2cc(C(=O)N3CCN(c4cc(C)ccc4C)CC3)ccc2c1=O | i | nt | i | i | i | i
COc1cc(/C=C(\C#N)c2nc3ccccc3[nH]2)ccc1OCc1cccc(C(F)(F)F)c1 | i | nt | 3.5µM | ? | i | nt
SMILES | PI4K2A inh | PI5P4Ka inh | POLB inh | POLI inh | Pol kappa inh | Pol eta inh
Fc1ccc2[nH]c3c(N4CCc5ccccc5C4)ncnc3c2c1 | i | i | 14.1µM | i | i | i
CC1=C(c2ccc(C)c(C)c2)S(=O)(=O)N=C1N1CCC(C(=O)Nc2cccc(F)c2)CC1 | i | nt | 20µM | ? | i | nt
Cc1cc(N)ccc1N1CCCC1 | ? | -72.0 | i | ? | i | i
O=C(C1CCC1)N1CCc2cc(S(=O)(=O)N3CCCC3)ccc21 | i | nt | nt | nt | nt | nt
COc1ccc(-c2ccoc2)cc1C1C2C=CCC(C)C2C(=O)N1Cc1ccccc1 (stereo not drawn) | nt | nt | nt | i | i | nt
Cc1ccc(S(=O)(=O)Nc2cc(=O)[nH]c(SCC(=O)Nc3cccc(C(F)(F)F)c3)n2)cc1 | i | i | i | i | i | i
O=C(c1ccc(COc2ccc(F)cc2)o1)n1cccn1 | i | i | i | i | i | i
O=C(CSc1c2c(nc3ccc(Cl)cc13)CCCC2)N1CCN(C(=O)c2ccco2)CC1 | i | i | nt | 20µM | ? | i

Compound activity deposited in PubChem BioAssay by National Center for Advancing Translational Sciences (NCATS).
